TEAD-YAP inh: TEAD-YAP interaction inhibition, primary screen, TEAD-YAP interaction inhibitor project, luminescence, HEK-TIYL cells. inhibition, % at 9.12 µM. 640,000 tested, 1.4% active. TEAD-Gal4/YAP UAS-luciferase luminescence; in the data active = inhibition above about 32%;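 also: 0% = median of test compound wells and 100% = reference inhibitor wells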
GPR151 activ: activators of human GPR151, primary screen, cell-based, PathHunter beta-arrestin, luminescence; 650,000 tested, 1% active; G-protein coupled receptor 151 (Homo sapiens), Q8TDV0; PathHunter beta-arrestin GPR151 cells; activation, % at 11.2 µM; in the data active = activation above about 4.9%;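 also: 0% = median of compound wells and 100% = cells with positive control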
FBW7 activator: FBW7 E3 ligase activators, primary screen, biochemical, AlphaScreen, human; AlphaScreen FBW7–phospho-cyclin E peptide binding, activator screen; normalized activity (activation), % at 26.1 µM; 650,000 tested, 0.13% active; AID 1259310, 2017; in the data active = normalized activity above about 1.9%;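 also: purified mutant Fbw7 with reduced substrate affinity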
MITF primary: MITF inhibitors, primary screen, biochemical, AlphaScreen, human; Microphthalmia-associated transcription factor (Homo sapiens), O75030; AlphaScreen MITF homodimerization, bead proximity signal; inhibition, % at 2.6 µM; 650,000 tested, 0.91% active; in the data active = inhibition above about 50%;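 also: 0% = vehicle wells with protein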
MITF confirm: MITF inhibitors, retest of hits, confirmation, biochemical, AlphaScreen, triplicate. shares compounds with MITF primary. AID 1259372, 2018. AlphaScreen MITF homodimerization, biotin/His-MITF beads. inhibition, % at 2.6 µM. 4,700 tested, 16% active;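 active = inhibition above a cutoff derived from the DMSO control wells, cut at about 28% in these data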;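 also: 0% = MITF dimer wells with DMSO only; inhibitors lower the bead chemiluminescence by keeping MITF from dimerizing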
AS interf ctr: AlphaScreen optical interference compounds, counter-screen for MITF inhibitor project, biochemical, triplicate | shares compounds with MITF primary | LysRS AlphaScreen counterscreen, signal interference | inhibition, % at 2.6 µM | 4,700 tested, 7.6% active | AID 1259376, 2018;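 active = inhibition above a cutoff derived from the DMSO control wells, cut at about 30% in these data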
An asterisk follows results filed as active; · = no result given. Most compounds without a hit are left out; they make up all but 3.5% or so of the library.

SMILES	TEAD-YAP inh	GPR151 activ	FBW7 activator	MITF primary	MITF confirm	AS interf ctr
COc1ccccc1CN1CCN(Cc2cccc(Cl)c2)CC1	-7.7	0.6	-0.1	69.1*	13.8	-6.8
O=C(COc1ccccc1)N1CCN(Cc2cccc(F)c2)CC1	9.5	-0.9	0.1	44.9	·	·
COc1ccc(O)c(CN2CCN(Cc3ccccc3Br)CC2)c1	-12.4	-0.1	-0.2	49.8	·	·
CCc1ccc(CN2CCN(Cc3ccc(CC)cc3)CC2)cc1	8.0	0.5	-0.2	67.3*	2.9	4.0
COc1ccc(CN2CCN(Cc3ccc(C)cc3)CC2)cc1	5.5	0.1	-0.1	80.2*	0.7	8.4
O=[N+]([O-])c1ccccc1CN1CCN(Cc2ccccc2)CC1	-9.7	1.5	0.0	17.2	·	·
COc1cccc(CN2CCN(Cc3ccccc3Cl)CC2)c1	-11.4	-0.3	0.0	85.7*	25.8	13.2
Fc1cccc(CN2CCN(Cc3ccccc3F)CC2)c1	-0.6	-0.3	-0.2	69.5*	7.2	-5.9
COc1ccccc1CN1CCN(Cc2ccc(SC)cc2)CC1	-6.0	-0.3	-0.2	81.2*	13.1	15.3
Cc1ccc(CN2CCN(Cc3cccc(C)c3)CC2)cc1	6.7	1.0	-0.2	64.0*	8.7	17.7
CCC(C)N1CCN(Cc2cccc(OC)c2OC)CC1 (centres undefined)	-12.6	-0.1	0.4	78.2*	3.9	7.7
C[C@@H](O)[C@@H]1NC(=O)[C@H]2CN(Cc3ccncc3)CCN2C1=O	14.7	0.7	0.7	18.2	·	·
CCN(CC)c1ccc(C2C(C#N)=C(N)Oc3c2c(=O)oc2ccccc32)cc1 (centres undefined)	17.1	1.4	-0.2	-3.0	·	·
CCOC(=O)C1(c2ccccc2)CCN(CC(=O)Nc2ccc(OCc3ccccc3)cc2)CC1	10.5	-1.8	0.0	14.2	·	·
CCc1ccc(CN2CCN(Cc3ccccc3Br)CC2)cc1	3.4	1.3	0.1	57.4*	-2.2	6.2
CCc1ccc(CN2CCN(Cc3ccc(F)cc3)CC2)cc1	-5.7	-0.1	-0.2	56.7*	-0.2	-4.4
COc1ccc(CN2CCN(Cc3ccccc3C)CC2)cc1Br	1.2	0.1	-0.1	82.9*	-2.3	1.6
COc1cccc(CN2CCN(c3ccc([N+](=O)[O-])cc3)CC2)c1	4.5	3.6	0.0	40.4	·	·
CC(C)(C)CN1CCN(Cc2ccc(F)cc2)C(CCO)C1 (centres undefined)	5.5	-1.3	0.0	7.5	·	·
CCc1ccc(N2C(=O)CC(=O)NC2=O)cc1	0.8	-1.4	0.4	69.3*	7.5	15.1
CCOc1ccc(-n2c(-c3cccnc3)nc3ccccc3c2=O)cc1	10.4	3.5	0.0	-19.6	·	·
O=[N+]([O-])c1ccc(N2CCN(Cc3c(F)cccc3F)CC2)cc1	-6.3	0.6	-0.2	62.7*	1.3	-1.9
CCN1CCN(Cc2cccc([N+](=O)[O-])c2)CC1	-1.7	0.1	-0.2	-10.9	·	·
Fc1ccc(CN2CCN(Cc3ccc(Cl)cc3)CC2)cc1	9.8	-0.3	0.1	68.4*	1.6	15.6
Cc1ccc(CN2CCN(Cc3ccccc3Cl)CC2)cc1	-7.9	0.7	0.0	58.6*	-2.9	0.6
SMILES	TEAD-YAP inh	GPR151 activ	FBW7 activator	MITF primary	MITF confirm	AS interf ctr
CCc1ccc(CN2CCN(Cc3cccc(F)c3)CC2)cc1	-11.7	-0.6	-0.2	74.7*	5.2	3.5
COc1ccc(Nc2nnc(SCC(=O)Nc3ccc(C#N)c(Cl)c3)s2)cc1	-31.7	0.5	-0.1	0.7	·	·
Cc1cccc(CN2CCN(Cc3ccccc3F)CC2)c1	-2.0	-0.7	-0.2	79.3*	9.5	12.0
N/C(=N\[N+](=O)[O-])N/N=C\c1ccc(-c2ccccc2C(=O)O)o1	14.2	1.1	-0.1	1.7	·	·
CSc1ccc(CN2CCN(Cc3ccc(Br)cc3)CC2)cc1	-2.3	2.0	-0.1	78.2*	14.0	12.5
Cc1cccn2c(CNC(C)Cc3cccnc3)c(C(=O)N3CCCCC3)nc12 (centres undefined)	0.3	-0.9	0.2	0.9	·	·
COc1ccc(CN2CCN(C)CC2)cc1Br	6.6	1.5	0.9	72.8*	3.2	10.2
